Data on 39 compounds can be found in PubChem BioAssay (NCATS).

Inconclusive results are not listed. Where a call stands in place of a potency, no number is given. Activity calls are given as the source filed them. The call rests on the fitted dose curve; in most records, active means well fitted curve in the direction sought with a large enough effect; inconclusive means small, poorly fitted or top-dose-only effect, or another doubt; inactive means no such curve, though single readings can be large; an effect the other way counts as inactive or inconclusive.

Chain of Metallo-beta-lactamase type 2 (Klebsiella pneumoniae) (C7C422 whole entry, looked up): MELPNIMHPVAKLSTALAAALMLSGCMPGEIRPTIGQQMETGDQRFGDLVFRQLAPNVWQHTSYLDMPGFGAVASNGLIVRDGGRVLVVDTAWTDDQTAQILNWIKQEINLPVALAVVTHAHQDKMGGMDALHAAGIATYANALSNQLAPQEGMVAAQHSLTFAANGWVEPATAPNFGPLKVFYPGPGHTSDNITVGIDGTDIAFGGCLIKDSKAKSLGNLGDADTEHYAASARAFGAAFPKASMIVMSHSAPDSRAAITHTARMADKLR
Chain of Glutathione peroxidase 1 (Homo sapiens) (P07203 whole entry, looked up): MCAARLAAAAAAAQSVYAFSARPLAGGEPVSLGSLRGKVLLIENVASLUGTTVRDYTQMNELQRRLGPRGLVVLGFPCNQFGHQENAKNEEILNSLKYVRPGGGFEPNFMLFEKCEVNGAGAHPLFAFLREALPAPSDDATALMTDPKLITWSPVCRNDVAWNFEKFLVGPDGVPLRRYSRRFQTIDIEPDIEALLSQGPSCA

The first assay concerns the target Metallo-beta-lactamase type 2 (Klebsiella pneumoniae) (UniProt C7C422). Nature of the assay: qHTS to identify inhibitors of the New Delhi Metallo-beta-lactamase (NDM): assay validation screen against the NCATS LOPAC Collection (AID 1794843). The following applies: NDM-1 enzyme, nitrocefin hydrolysis, absorbance 485 nm; series mostly up to 38.4 µM. The essentials: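 Absorbance at 485 nm from nitrocefin turnover (50 uM solution added), read at plateau, gives the read-out. Compounds in DMSO were incubated first with 2 nM final NDM-1 in pH 7.0 HEPES buffer containing 1 uM ZnSO4 and 0.01% Tween20.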
Regarding `c1ccc2cc(CC3=NCCN3)ccc2c1`, the Potency result is “inactive”.

On to `CC(=O)c1c(O)c(C)c(O)c(Cc2c(O)c3c(c(C(=O)/C=C/c4ccccc4)c2O)OC(C)(C)C=C3)c1O`, for which the Potency entry was “inactive”.

As for `O=[N+]([O-])c1ccc2nc(N3CCNCC3)ccc2c1`, the Potency result was “inactive”.

Consider `C[C@H](N)Cc1cccc(C(F)(F)F)c1`, for which the Potency entry was “inactive”.

In the case of `CN1CCc2cc(O)cc3c2[C@H]1Cc1ccc(O)c(O)c1-3`, the Potency result is “inactive”.

On to `Cc1c2ccncc2c(C)c2c1[nH]c1ccccc12`, for which the Potency result is “inactive”.

As for `CP(=O)(O)C1=CCNCC1`, the Potency result is “inactive”.

Take `CCCCCCCCCCCCCC(=O)O[C@@H]1[C@@H](C)[C@@]2(O)[C@@H](C=C(CO)C[C@@]3(O)C(=O)C(C)=C[C@@H]23)C2C(C)(C)[C@@]21OC(C)=O` (stereo partly drawn): the Potency entry was “inactive”.

With `O=C1/C(=C/c2ccccc2)C[C@@]2(O)[C@H]3Cc4ccc(O)c5c4[C@@]2(CCN3CC2CC2)[C@H]1O5`, the Potency result was “inactive”.

The target of another assay is Glutathione peroxidase 1 (Homo sapiens) (UniProt P07203). In words: Primary qHTS Assay for Inhibitors of Recombinant Selenoprotein Glutathione Peroxidase 1 (GPX1) (AID 1845191). Further: nearly all actives have a fitted effect of over 65% in size. Further: potency means the concentration at half of the fitted maximal effect. The following applies: recombinant GPX1, GR-coupled NADPH fluorescence, 15 min; series mostly up to 48.8 µM. An outline of the steps:
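Recombinant GPX1 (10 nM final) was preincubated with compound for 30 min at room temperature, then reacted with 1 mM GSH, 0.5 mM CHP, 0.5 mM NADPH and 100 nM glutathione reductase; NADPH fluorescence (340/450 nm) was read at 0 and 15 min.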
(In qHTS, concentration-response curves come from the screen itself.)
For `Oc1ccc2c3c1O[C@H]1c4[nH]c5ccccc5c4C[C@@]4(O)C(C2)N(CC2CC2)CCC314` (stereo partly drawn), the Potency entry is “inactive”.

As to `COc1ccc2[nH]cc(CCN)c2c1`, the Potency entry is “inactive”.

Turning to `Clc1ccc(N2CC3CCC(C2)N3)nn1`, the Potency result was “inactive”.

Take `CCOC(=O)c1ncn2c1[C@@H]1CCCN1C(=O)c1cc(OC)ccc1-2`: the Potency entry was “inactive”.

On to `O=[N+]([O-])c1cc(I)c(O)c(I)c1`, for which the Potency entry is “inactive”.

For `O=C1OC2(c3cc(Br)c(O)cc3Oc3c2cc(Br)c(O)[c]3[Hg])c2ccccc21` (stereo not drawn), the Potency entry is “inactive”.

With `CC(=O)NBr`, the Potency result is “inactive”.

Regarding `COc1ccc2c(c1)/C(=C/c1cnc[nH]1)C(=O)N2`, the Potency result is “inactive”.

Regarding `CN1CCC[C@@H]1Cc1c[nH]c2ccc(Nc3ncccc3[N+](=O)[O-])cc12`, the Potency result was “inactive”.

As for `CCCCCCCCCC(=O)O[C@H]1CC[C@H]2[C@@H]3CCC4=CC(=O)CC[C@]4(C)[C@H]3CC[C@]12C`, the Potency result was “inactive”.

As for `O=C1C=CC(=O)C=C1`, the Potency result is “inactive”.

On to `O=[N+]([O-])/C=C/c1ccc2c(c1)OCO2`, for which the Potency result was “inactive”.

Consider `Nc1ccc(CCN2CCN(c3cccc(C(F)(F)F)c3)CC2)cc1`, for which the Potency entry was “inactive”.

Regarding `CCn1cnc2c(Nc3cccc(Cl)c3)nc(N[C@@H]3CCCC[C@@H]3N)nc21`, the Potency entry was “inactive”.

Consider `NCC(CP(=O)(O)O)c1ccc(Cl)cc1` (stereo not drawn), for which the Potency entry was “inactive”.

`CN1CC[C@@]2(C)c3cc(OC(=O)Nc4ccccc4)ccc3N(C)[C@@H]12`: the Potency result was “inactive”.

As for `C[C@]12CC[C@H](OS(=O)(=O)O)CC1=CC[C@@H]1[C@@H]2CC[C@]2(C)C(=O)CC[C@@H]12`, the Potency result is “inactive”.

As for `CC(C)(C)c1cc(C=C(C#N)C#N)cc(C(C)(C)C)c1O`, the Potency entry is “inactive”.

For `c1ccc2sc(SNC3CCCCC3)nc2c1`, the Potency is 28.2 µM (active).

Turning to `CCCCC[C@@H](O)C1C(=O)OC(C)[C@H](O)/C=C/C=C/C=C/C=C/C=C(\C)C(O)C(O)C(O)C[C@H](O)C[C@H](O)C[C@H](O)C[C@H](O)C[C@@H]1O` (stereo partly drawn), the Potency result was “inactive”.

Take `C[N+]1(C)CCCCC1COC(=O)C(O)(c1ccccc1)c1ccccc1` (stereo not drawn): the Potency entry is “inactive”.

For the compound `CCCCCCCCCCCCCC(=O)O[C@@H]1[C@@H](C)[C@@]2(O)[C@@H](C=C(CO)C[C@@]3(O)C(=O)C(C)=C[C@@H]23)C2C(C)(C)[C@@]21OC(C)=O` (stereo partly drawn), the Potency entry is “inactive”.

Consider `C[C@@H](CO)NC(=O)[C@@H]1C=C2c3cccc4[nH]cc(c34)C[C@H]2N(C)C1`, for which the Potency result is “inactive”.

For the next assay, the target named is Phospholipid hydroperoxide glutathione peroxidase GPX4 (Homo sapiens) (UniProt P36969). In words: Primary qHTS Assay for Inhibitors of Recombinant Selenoprotein Glutathione Peroxidase 4 (GPX4) (AID 1845192). Further: nearly all actives have a fitted effect of over 65% in size. The following applies: recombinant GPX4, GR-coupled NADPH fluorescence, 15 min; series mostly up to 50 µM. The essentials: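 GR-coupled readout: 100 nM GR, 1 mM GSH, 0.5 mM NADPH; NADPH fluorescence (ex 340/em 450 nm) read at t=0 and after 15 min RT. GPX4 200 nM, preincubated 30 min with compound; substrate 0.5 mM CHP.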
Chain of Phospholipid hydroperoxide glutathione peroxidase GPX4 (Homo sapiens) (P36969 whole entry, looked up): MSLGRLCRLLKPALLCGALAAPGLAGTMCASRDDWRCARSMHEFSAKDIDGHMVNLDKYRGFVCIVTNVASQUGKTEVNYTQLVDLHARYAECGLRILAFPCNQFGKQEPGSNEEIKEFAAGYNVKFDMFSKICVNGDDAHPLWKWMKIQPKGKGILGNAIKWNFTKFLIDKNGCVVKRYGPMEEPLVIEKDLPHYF
With `CCCN(CCC)C1Cc2cc(OC)c(OC)cc2C1`, the Potency result was “inactive”.

In the case of `NC(Cc1cc(O)c(O)cc1O)C(=O)O` (stereo not drawn), the Potency result is “inactive”.

Take `CC(C)(C)c1o[nH]c(=O)c1CC(N)C(=O)O` (stereo not drawn): the Potency result was “inactive”.

Take `Oc1ccc2c3c1O[C@H]1c4[nH]c5ccccc5c4C[C@@]4(O)C(C2)N(CC2CC2)CCC314` (stereo partly drawn): the Potency entry was “inactive”.

For the compound `COc1ccc2[nH]cc(CCN)c2c1`, the Potency entry is “inactive”.

For the compound `Clc1ccc(N2CC3CCC(C2)N3)nn1`, the Potency entry was “inactive”.

For `Cc1cc([C@@H]2CCCN2C)on1`, the Potency result was “inactive”.

As for `CCOC(=O)c1ncn2c1[C@@H]1CCCN1C(=O)c1cc(OC)ccc1-2`, the Potency entry was “inactive”.

Take `CC(=O)NBr`: the Potency result is “inactive”.

`CN1CCC[C@@H]1Cc1c[nH]c2ccc(Nc3ncccc3[N+](=O)[O-])cc12`: the Potency entry was “inactive”.

As for `CN1CCc2cccc(Cl)c2CC1`, the Potency entry was “inactive”.

With `O=C1C=CC(=O)C=C1`, the Potency entry is “inactive”.

For `O=[N+]([O-])/C=C/c1ccc2c(c1)OCO2`, the Potency entry was “inactive”.

`CO[C@H]1CC=C2CCN3CCC4=C(CC(=O)OC4)[C@]23C1`: the Potency result was “inactive”.

`Nc1ccc(CCN2CCN(c3cccc(C(F)(F)F)c3)CC2)cc1`: the Potency entry is “inactive”.

As for `CCn1cnc2c(Nc3cccc(Cl)c3)nc(N[C@@H]3CCCC[C@@H]3N)nc21`, the Potency entry is “inactive”.

For `NCC(CP(=O)(O)O)c1ccc(Cl)cc1` (stereo not drawn), the Potency result was “inactive”.

As for `CN1CC[C@@]2(C)c3cc(OC(=O)Nc4ccccc4)ccc3N(C)[C@@H]12`, the Potency result is “inactive”.

As to `NC(C(=O)O)c1cc(=O)[nH]o1` (stereo not drawn), the Potency result was “inactive”.

For the compound `NC(=O)c1ccc(OCC(O)CN2CC=C(c3ccc(F)cc3)CC2)cc1` (stereo not drawn), the Potency entry is “inactive”.

Take `CC(C)(C)c1cc(C=C(C#N)C#N)cc(C(C)(C)C)c1O`: the Potency result was “inactive”.

As for `c1ccc2cc(CC3=NCCN3)ccc2c1`, the Potency result was “inactive”.

In the case of `CC(=O)c1c(O)c(C)c(O)c(Cc2c(O)c3c(c(C(=O)/C=C/c4ccccc4)c2O)OC(C)(C)C=C3)c1O`, the Potency entry is “inactive”.

Regarding `O=[N+]([O-])c1ccc2nc(N3CCNCC3)ccc2c1`, the Potency result was “inactive”.

Take `C[C@H](N)Cc1cccc(C(F)(F)F)c1`: the Potency entry is “inactive”.

Regarding `CN1CCc2cc(O)cc3c2[C@H]1Cc1ccc(O)c(O)c1-3`, the Potency entry is “inactive”.

`Cc1c2ccncc2c(C)c2c1[nH]c1ccccc12`: the Potency result was “inactive”.

As to `C[N+]1(C)CCCCC1COC(=O)C(O)(c1ccccc1)c1ccccc1` (stereo not drawn), the Potency result was “inactive”.

Turning to `CP(=O)(O)C1=CCNCC1`, the Potency result was “inactive”.

As for `CCCCCCCCCCCCCC(=O)O[C@@H]1[C@@H](C)[C@@]2(O)[C@@H](C=C(CO)C[C@@]3(O)C(=O)C(C)=C[C@@H]23)C2C(C)(C)[C@@]21OC(C)=O` (stereo partly drawn), the Potency entry was “inactive”.

With `O=C1/C(=C/c2ccccc2)C[C@@]2(O)[C@H]3Cc4ccc(O)c5c4[C@@]2(CCN3CC2CC2)[C@H]1O5`, the Potency result was “inactive”.
